Screens (PubChem)
Giardia kill: kills Giardia lamblia | Giardia lamblia trophozoite viability | activity change, % at 7.66 µM, hits read low | 340,000 tested, 0.15% active; in the data active = activity change below about -80%; inconclusive = between about -30% and that limit;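 also: parasites exposed to compound for two days anaerobically before the ATP read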
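ATP-content bioluminescence gauges trophozoite survival. Cells (100/well) receive compound and incubate anaerobically for 48 hrs at 37 deg C; detection reagent follows for 15-30 min at room temperature.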
rTrxR1 inhibitor: inhibitors of rat thioredoxin reductase 1 | O89049 | recombinant rTrxR1, NADPH fluorescence consumption, selenite substrate | Potency, µM (titrated, usually from 114 µM), for inactives: at the top dose activity change, negative = inhibition, most hits filed as inhibitors | 390,000 tested, 1% active; also: potency is read from the fitted curve at half-maximal effect; nearly all actives have a fitted effect of over 65% in size
Target sequence (O89049 whole entry, looked up): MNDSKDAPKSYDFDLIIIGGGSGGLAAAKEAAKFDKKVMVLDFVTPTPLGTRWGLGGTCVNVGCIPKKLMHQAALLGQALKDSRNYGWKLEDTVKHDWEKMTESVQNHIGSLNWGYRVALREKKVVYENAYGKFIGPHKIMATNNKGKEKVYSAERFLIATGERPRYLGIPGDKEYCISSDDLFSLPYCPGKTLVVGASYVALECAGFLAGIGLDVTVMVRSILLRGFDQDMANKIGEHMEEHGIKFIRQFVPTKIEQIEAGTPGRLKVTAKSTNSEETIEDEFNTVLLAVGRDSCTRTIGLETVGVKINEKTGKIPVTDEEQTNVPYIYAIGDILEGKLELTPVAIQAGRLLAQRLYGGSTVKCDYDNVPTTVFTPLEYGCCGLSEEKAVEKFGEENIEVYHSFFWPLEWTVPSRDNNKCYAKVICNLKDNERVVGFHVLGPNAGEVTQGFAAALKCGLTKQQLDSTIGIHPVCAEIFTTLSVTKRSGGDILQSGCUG
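Rat TrxR1 (90 nM in the dispensed reagent) was pre-reduced with 400 uM NADPH for 5 min at room temperature, then incubated with compound for 15 min. After 400 uM selenite was added, NADPH fluorescence (Ex 340/Em 450 nm) was followed for 8 min.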
GALK inh: blocks human galactokinase activity; P51570; Purified GALK, Kinase-Glo residual ATP luminescence; Potency, µM (doses to about 57.5 µM), for inactives: top-dose activity change, negative = inhibition, actives largely listed as inhibitors; 270,000 tested, 0.007% active; also: potency is read from the fitted curve at half-maximal effect
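Luminescence from leftover ATP (Ultra-Glo luciferase/luciferin) served as read-out after a 1 h room-temperature reaction of 5 nM GALK with 35 uM ATP and 100 uM galactose.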
Coupling enz: inhibits coupling enzyme system, counter-screen for aldolase hits; coupling enzyme system counterscreen, AmpLite Red fluorescence; activity change, negative = inhibition, % at 58.2 µM, hits read low; 290,000 tested, 0.67% active; in the data active = activity change below about -30%
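First, compound is pin-transferred into glyceraldehyde-3-phosphate coupling-enzyme reagent at 57.5 uM final and held 10 min at RT. Next, substrate, coupling system and AmpLite Red are added. After 20 min RT, fluorescence (525/598 nm) is read.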
PI4K2A block: PI4K2A (human) kinase inhibition; Q9BTU6; purified PI4K2A, ADP-Glo luminescence, 1 h; stronger effect = lower value; activity change, negative = inhibition, % at 76.9 µM; 420,000 tested, 0.13% active; in the data active = activity change below about -50%; inconclusive = mostly about -30% to -49%;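 also: -100% = wells without enzyme as full effect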
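PI4K2A activity was measured by ADP-Glo luminescence: enzyme (4 ug/mL stock) and phosphatidylinositol (1.2 mM stock) in Tris pH 7.5/MgCl2/EGTA/Triton X-100 buffer were reacted with ATP (300 microM stock) for one hour at ambient temperature.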
TrxR1 substrate: substrates of rat thioredoxin reductase 1 | 390,000 tested, 0.01% active | O89049 | purified TrxR1 substrate turnover, NADPH consumption readout | AID 588456 | Potency, µM (top dose mostly 114 µM), for the others: at the highest dose activity change, negative = substrate turnover; also: potency is read from the fitted curve at half-maximal effect; nearly all actives have a fitted effect of over 50% in size
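Rat TrxR1, dispensed at 90 nM, was prereduced with 400 uM NADPH (final) for 5 min at ~22 deg C, then incubated with compound 15 min before 400 uM selenite. A first-read NADPH fluorescence drop versus no-compound background flagged substrates.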
Active calls of the source: *; i = inactive; u = inconclusive; x = no result shown; [ ] = another dose, or the depositor's remark. An excerpt weighted towards active compounds, which were near 1.5% of everything screened. Unless noted, calls follow the shape of the dose curve; as a rule, active = well fitted curve in the direction sought with a large enough effect; inconclusive = small, poorly fitted or top-dose-only effect, or another doubt; inactive = no such curve, though single readings can be large; an effect the other way counts as inactive or inconclusive. Unless noted, % is scaled to controls: 0 for no effect and ±100 for the full control effect.

SMILES	Giardia kill	rTrxR1 inhibitor	GALK inh	Coupling enz	PI4K2A block	TrxR1 substrate
CCCCNC(=O)NS(=O)(=O)c1ccc(NC(=O)CSc2ncnc3scc(-c4ccc(C)cc4)c23)cc1	x	x	x	x	1	x
O=C(O)c1ccc(N/N=C/c2ccncc2)cc1	-2	-15%	x	1	-17	-16%
CC(=O)Nc1ccc2nc3ccccc3nc2c1	5	1%	4%	-33*	-26	1%
CCOc1ccc(C2/C(=C(\O)c3ccc4c(c3)OCCO4)C(=O)C(=O)N2CCCN2CCOCC2)cc1OC (centres undefined)	0	50µM*	-2%	x	-3	1%
Cc1cc2n(n1)CCC(=O)N2Cc1ccc(C(=O)Nc2ccc(Br)c(C)c2)cc1	x	12%	x	x	-18	-4%
Cc1ccc(NC(=O)CN(C)C(=O)Cn2ncc(Cl)c(Cl)c2=O)cc1	-2	71µM*	0%	-1	-7	-9%
CS(=O)(=O)N(Cc1cccc(CN(C(C(=O)O)c2ccccc2)S(C)(=O)=O)c1)C(C(=O)O)c1ccccc1 (centres undefined)	14	50µM*	x	5	6	1%
CN(C)[C@@H]1C(=O)C(C(=O)NCN2CCCC2)=C(O)[C@@]2(O)C(=O)C3=C(O)c4c(O)cccc4[C@@](C)(O)C3C[C@@H]12 (some centres undefined)	x	x	x	x	-3	x
Cc1ccc(/C=N/NC(=O)c2ccc(-c3ccccc3)cc2)o1	-2	23%[57.1 µM]	11%	1	-1	5%[57.1 µM]
Cc1noc(C)c1S(=O)(=O)N1CCc2nc(-c3ccccc3)c3c(c2C1)CO[C@@H](C)C3	x	x	x	-3	x	x
Nc1c(C2CCCCC2)c(=O)on1C(=O)c1ccccc1	-4	45µM*	x	x	-1	-1%
[O-][n+]1c2ccccc2c2n1CCN=C2c1ccc(Cl)cc1	-84*	0%[57.1 µM]	x	x	0	8%[57.1 µM]
CSc1nc(O)c(C(c2ccc(O)cc2)c2c(O)nc(SC)[nH]c2=O)c(=O)[nH]1	9	8.9µM*	5%	3	-9	2%
CN1CCN(c2ncc3nc(CCc4ccccc4)c(=O)n(C4CC4)c3n2)CC1	x	x	x	1	x	x
O=[N+]([O-])c1ccc(/C=N/Nc2nc(N3CCCC3)nc(N3CCCC3)n2)o1	-95*	-59%[57.1 µM]	0%	-6	-3	10%
CCOC(=O)C1CCCN(S(=O)(=O)c2cc3c(cc2Br)CCN3C(=O)CC)C1 (centres undefined)	x	x	x	x	0	x
COC(=O)c1c(NS(=O)(=O)c2ccccc2)csc1C	-14	-2%[57.1 µM]	7%	-34*	-1	-7%[57.1 µM]
N#Cc1ccc(CS(=O)(=O)c2ccccc2)cc1	x	x	x	-1	x	x
CNc1cc[n+](C)c2ccccc12	x	-9%	x	x	x	-3%
Cc1nc2n(c(=O)c1CCN1CCC(c3noc4cc(F)ccc34)CC1)CCC[C@H]2O	x	x	x	x	i	x
Cc1nc(-[n+]2nc(-c3ccncc3)nn2-c2ccccc2)sc1C	x	x	x	x	-73*	x
COc1ccc(S(=O)(=O)Nc2cccc3cccnc23)c([N+](=O)[O-])c1	-6	20%	x	x	x	-6%[0.457 µM]
COC(=O)c1ccc(/C=C(\C#N)C(=O)NC(C)c2ccccc2)cc1 (centres undefined)	3	22µM*	-5%	1	19	-17%
COc1ccc(/C=C/C(=O)NCC2COc3ccccc3O2)c(OC)c1 (centres undefined)	-4	43%[57.1 µM]	8%	-22	1	-10%[57.1 µM]
CC1(OC(=O)c2ccc(Cl)nc2)C(=O)C=c2cc(-c3ccsc3)ncc2=C1OC(=O)C1CCCC1 (centres undefined)	x	x	x	-3	x	x
SMILES	Giardia kill	rTrxR1 inhibitor	GALK inh	Coupling enz	PI4K2A block	TrxR1 substrate
Cc1ccc(S(=O)(=O)Nc2cccc3ncccc23)cc1	-5	1%	0%	-1	0	u
O=C(/C=C/c1ccco1)NC(=S)Nc1ccc(C(=O)O)cc1	28	40µM*	2%	-3	-15	-13%
CNCc1ccccc1Sc1ccc(O)c(O)c1	7	32µM*	2%	-40*	1	-10%
CCOC(=O)c1c(C)oc2c1C(=O)c1ccccc1C2=O	-81*	10%	-2%	-43*	3	-11%
O=C(CSc1nnc(-c2ccco2)n1CC1CCCO1)c1ccc(F)cc1 (centres undefined)	-29	16µM*	1%	-1	-12	-1%
O=C(Nc1ccc(NC(=O)c2ccccc2F)cn1)c1ccco1	u	14µM*	8%	-1	-22	-3%[57.1 µM]
Nc1ccc(C(=O)O)c(O)c1	-17	6%	-1%	-6	1	4%
CCN(CC)C(=O)OCCc1cc2ccccc2c(=O)o1	5	40µM*	x	x	-1	9%
CCCCN(C(=O)Cn1ncc(Cl)c(Cl)c1=O)c1c(N)n(CC(C)C)c(=O)[nH]c1=O	0	56µM*	2%	-1	-26	-12%
COc1ccccc1N1CCN(C(c2ccc(N(C)C)cc2)c2nnnn2CCc2ccccc2)CC1 (centres undefined)	4	3.2µM*	-4%	-3	7	-5%
CCN(CC)S(=O)(=O)c1ccc2c(c1)N(CC(=O)N1CCN(c3cccc(C)c3C)CC1)C(=O)CO2	x	7%[57.1 µM]	x	x	-4	0%[57.1 µM]
COC(=O)CCC(=O)OC1(C)C(=O)C=C2C=C(C3CC3)N(Cc3ccccc3)C=C2C1=O (centres undefined)	-13	8%[57.1 µM]	-3%	2	-4	0%[57.1 µM]
CCc1nc(-c2ccccc2)c2ccccn12	-7	16%[57.1 µM]	-2%	-43*	-8	5%[57.1 µM]
CN(C)c1ccc(/C=C/c2ccnc3c(O)ccc(O)c23)cc1	x	18%	x	x	x	21%
CCCN1CNc2c(c(=O)[nH]c(=S)n2CCc2c(OC)cccc2OC)C1	1	-3%	x	x	x	-3%
CCOc1ccc(-c2ccc(SC)nn2)cc1	-87*	35%[57.1 µM]	13%	1	-85*	9%[57.1 µM]
CSc1nnc(N2C(=O)C(O)=C(C(=O)c3ccco3)C2c2ccccc2F)s1 (centres undefined)	11	7.9µM*	2%	x	-10	-8%
COC(=O)[C@H]1C[C@]2(C/C=C(\C)CCC=C(C)C)c3ccccc3N[C@H]2N1	x	x	x	x	3	x
O=C(O)c1ccc(N/N=C/C(Br)=C/c2ccccc2)cc1	-8	32µM*	1%	7	-3	-15%
CN(C)S(=O)(=O)c1ccc(C(=O)Nc2nnc(SCC(=O)NCC3CCCO3)s2)cc1 (centres undefined)	-30	-14%	-2%	x	-6	-17%
CC1Oc2ccccc2N(CC(=O)N(Cc2ccccc2)Cc2ccccn2)C1=O (centres undefined)	3	15%	-2%	5	-71*	2%
